Source: PubChem BioAssay (NCATS)
Records with an inconclusive call do not appear. Calls of active or inactive are those of the source. Unless noted, calls come from the whole dose curve; as a rule, active = well fitted curve in the direction sought with a large enough effect; inconclusive = small, poorly fitted or top-dose-only effect, or another doubt; inactive = no such curve, though single readings can be large; an effect the other way counts as inactive or inconclusive.

How the values were obtained:
[1] = target: Aldehyde dehydrogenase, mitochondrial (Homo sapiens) (UniProt P05091); assay: qHTS for Inhibitors of the Aldehyde Dehydrogenase Family (ALDH2) Confirmatory screens (AID 2061303; active = well fitted inhibition curve with a large enough effect; title and protocol of this record describe different tests; note: nearly all actives have a fitted effect of over 45% in size; note: potency is the fitted concentration of half-maximal effect); settings: ALDH inhibition qHTS; series mostly up to 45.4 µM
[2] = qHTS for Inhibitors of the Aldehyde Dehydrogenase Family (ALDH1A2, ALDH1A3, ALDH2, ALDH3A1) (AID 2061307); settings: ALDH inhibition qHTS; series mostly up to 50.3 µM; note: nearly all actives have a fitted effect of over 50% in size; for Potency: test system not described further here; potency is the fitted concentration of half-maximal effect
[3] = target: Aldehyde dehydrogenase, mitochondrial (Homo sapiens) (UniProt P05091); assay: qHTS for Inhibitors of the Aldehyde Dehydrogenase Family (ALDH2) Primary screen (AID 2061308); settings: ALDH2 enzyme inhibition qHTS, 1536-well; series mostly up to 56 µM; note: nearly all actives have a fitted effect of over 55% in size; note: potency is the fitted concentration of half-maximal effect
[4] = target: Retinaldehyde dehydrogenase 3 (Homo sapiens) (UniProt P47895); assay: qHTS for Inhibitors of the Aldehyde Dehydrogenase Family (ALDH1A3) Confirmatory screens (AID 2061311); settings: ALDH inhibition qHTS; series mostly up to 46 µM; note: nearly all actives have a fitted effect of over 60% in size; note: potency is the fitted concentration of half-maximal effect
[5] = target: Retinaldehyde dehydrogenase 3 (Homo sapiens) (UniProt P47895); assay: qHTS for Inhibitors of the Aldehyde Dehydrogenase Family (ALDH1A3) Primary screen (AID 2061315); settings: ALDH inhibition qHTS; series mostly up to 56 µM
[6] = target: Aldehyde dehydrogenase 1A1 (Homo sapiens) (UniProt P00352); assay: qHTS for Inhibitors of the Aldehyde Dehydrogenase Family (ALDH1A1) Confirmatory screens (AID 2061316); settings: ALDH inhibition qHTS; series mostly up to 47.3 µM; note: nearly all actives have a fitted effect of over 65% in size; note: potency is the fitted concentration of half-maximal effect

Measured: Potency

Cc1ccc(NS(=O)(=O)c2ccc3c(c2)CC(=O)N3)cc1C
active: [6] 1.59 µM
inactive: all other assays above

CN(Cc1ccco1)c1ncnc2ccc(-c3cccnc3)cc12
active: [4] 7.98 µM | [6] 11.3 µM
inactive: all other assays above

Cc1ccc(Cl)cc1NS(=O)(=O)c1cc2c(cc1F)NC(=O)CC2
inactive: [3] | [5]
active: [1] 12.6 µM | [2] 28.2 µM | [4] 12.6 µM

CN(Cc1cccs1)c1ncnc2ccc(-c3ccc4cnn(C)c4c3)cc12
inactive: all assays above

COc1ccc(C2Nc3ccccc3C(=O)N2Cc2cccc(C(F)(F)F)c2)cc1COc1ccc(NC(C)=O)cc1 (stereo not drawn)
active: [1] 11.2 µM | [2] 4 µM | [4] 10 µM
inactive: [3] | [5]

O=C(c1ccc(-c2cc(O)c3ncccc3c2)cc1)N1CCNCC1
active: [4] 11.3 µM
inactive: all other assays above

COc1ccc(C2Nc3ccccc3C(=O)N2Cc2ccc(C(F)(F)F)cc2)cc1COc1ccc(NC(C)=O)cc1 (stereo not drawn)
inactive: [3] | [5]
active: [1] 0.447 µM | [2] 3.57 µM | [4] 2.51 µM | [6] 22.5 µM

O=C1c2ccccc2C(=O)N1c1ncccc1O
inactive: all assays above

COc1ccc(C2=Nn3c(nnc3-c3ccc(OC)c(OC)c3)SC2)c(OC)c1
active: [6] 6.34 µM
inactive: all other assays above

COc1ccc(C2Nc3ccccc3C(=O)N2Cc2ccccc2)cc1COc1ccc(NC(=O)c2ccccc2)cc1 (stereo not drawn)
active: [2] 1.59 µM
not listed: [6]
inactive: all other assays above

CNc1oc(-c2cccc(-c3ccccc3)c2)nc1C#N
active: [1] 15.8 µM | [2] 17.8 µM | [4] 25.1 µM
inactive: all other assays above

O=C(Nc1ccc2c(c1)CCC2)Nc1nnc(-c2ccncc2)s1
not listed: [6]
inactive: all other assays above

O=[N+]([O-])c1ccc(CNc2ccc([S+](=O)([O-])Nc3nccs3)cc2)c(O)c1
not listed: [6]
inactive: all other assays above

CCOc1ccc(C(=O)Nc2ccc(-c3nc4ccccc4[nH]3)cc2)cc1
inactive: all assays above

N#Cc1nc(Nc2cccc(Br)c2)nc(NC2CCCC2)n1
active: [2] 10.1 µM
not listed: [6]
inactive: all other assays above

N=c1c2c(ncn1-c1ccccc1)Oc1ccc3ccccc3c1C2c1ccc2c(c1)CCO2 (stereo not drawn)
inactive: [3] | [5]
active: [1] 14.1 µM | [2] 7.08 µM | [4] 15.8 µM | [6] 31.6 µM

COc1ccc(OC)c(-c2nnc3n2N=C(c2ccc(OC)c(OCC4CC4)c2)CS3)c1
active: [6] 2.25 µM
inactive: all other assays above

Cc1ccc(C)c(SC2=NS(=O)(=O)c3ccccc32)c1
inactive: all assays above

Cc1cccc(S(=O)(=O)NC2CCN(C#N)C2)c1 (stereo not drawn)
active: [6] 11.3 µM
inactive: all other assays above

Cc1ccnc(NC(=S)N2CCN(c3ccc(N)cc3)CC2)c1
not listed: [6]
inactive: all other assays above

S=C(Nc1cc(Cl)ccn1)N1CCN(c2ccc3ccccc3n2)CC1
active: [1] 7.94 µM | [2] 14.1 µM | [3] 1.58 µM | [4] 22.5 µM | [6] 5.65 µM
inactive: [5]

FC(F)(F)c1ccccc1-c1nc(NCc2ccc(Cl)cc2)c2ccccc2n1
inactive: all assays above

COc1cccc(CNc2ccc([S+](=O)([O-])Nc3cc4ccccc4s3)cc2)c1O
active: [4] 11.3 µM
inactive: all other assays above

O=C(O)c1cccc(-n2cccc2)c1
inactive: all assays above

Nc1nnc(-c2cccc3ccccc23)o1
inactive: all assays above
